# From PubChem BioAssay (NCATS)
# Where “and” joins values, the source holds several entries; their conditions need not be identical. Equal values may be shown once. Unmarked numbers belong to inactive results. Results filed as inconclusive are left out. Calls of active or inactive are those of the source. Unless noted, the call rests on the fitted dose curve.
# What was measured:
# [1] = biological target: Glucocorticoid receptor (Homo sapiens) (UniProt P04150); test: GR-GFP Redistribution (AID 450;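 active means compounds whose dose series gives a full or clear partial fitted curve of increased nuclear translocation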; further: potency means the concentration at half of the fitted maximal effect); conditions: U2OS GR-GFP nuclear translocation, laser cytometry, 2 h
# Glucocorticoid receptor (Homo sapiens), sequence (P04150 whole entry, looked up): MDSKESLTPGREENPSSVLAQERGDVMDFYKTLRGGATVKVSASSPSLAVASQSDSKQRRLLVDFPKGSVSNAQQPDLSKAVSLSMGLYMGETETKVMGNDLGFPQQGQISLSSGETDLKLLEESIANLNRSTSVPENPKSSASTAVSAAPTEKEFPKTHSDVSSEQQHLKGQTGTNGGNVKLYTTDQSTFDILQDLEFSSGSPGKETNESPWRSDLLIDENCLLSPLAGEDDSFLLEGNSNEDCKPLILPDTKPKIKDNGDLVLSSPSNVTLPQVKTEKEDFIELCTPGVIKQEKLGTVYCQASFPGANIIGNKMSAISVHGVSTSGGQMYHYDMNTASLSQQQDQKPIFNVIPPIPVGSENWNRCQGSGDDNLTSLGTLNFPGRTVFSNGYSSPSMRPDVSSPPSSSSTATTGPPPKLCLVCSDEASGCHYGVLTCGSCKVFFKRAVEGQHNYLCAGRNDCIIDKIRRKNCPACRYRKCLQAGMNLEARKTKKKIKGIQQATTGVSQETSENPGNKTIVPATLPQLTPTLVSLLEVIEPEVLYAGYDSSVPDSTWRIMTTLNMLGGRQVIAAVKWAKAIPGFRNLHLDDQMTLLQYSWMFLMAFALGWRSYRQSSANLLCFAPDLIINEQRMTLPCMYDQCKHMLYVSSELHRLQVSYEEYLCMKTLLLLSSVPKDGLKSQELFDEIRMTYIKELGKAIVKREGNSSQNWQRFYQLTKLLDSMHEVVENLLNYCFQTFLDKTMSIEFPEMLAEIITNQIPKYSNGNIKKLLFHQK
# [2] = Cell Viability - BJ (AID 421); conditions: BJ fibroblast viability, qHTS;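 further: potency means the concentration at half of the fitted maximal effect; cells exposed to compound for 40 hours at 37 °C before readout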
# Summary of the method: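 Quantitative HTS: ATP depletion in BJ cells after 40 hr compound exposure in complete culture medium, detected with CellTiter-Glo; AC50 from standard Hill fits.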
# [3] = Cell Viability - HepG2 (AID 433); conditions: qHTS;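 further: potency means the concentration at half of the fitted maximal effect; cells exposed to compound for 40 hours; potency for ATP loss meaning cytotoxicity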
# Summary of the method: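 ATP luminescence (CellTiter-Glo) after 40 h compound exposure, 37 °C, HepG2, 1500 cells/well, complete medium. Normalized: DMSO = basal, 100 uM tamoxifen = 100% inhibition. AC50 via standard Hill equation.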
# [4] = Cell Viability - MRC5 (AID 434); conditions: MRC5 lung fibroblast viability, qHTS;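 further: potency means the concentration at half of the fitted maximal effect; cells exposed to compound for 40 hours at 37 °C; potency reflects cytotoxicity seen as loss of intracellular ATP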
# Summary of the method: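 AC50 values come from Hill-equation fits of intracellular ATP loss, measured by CellTiter-Glo luminescence. Normal lung fibroblasts (MRC5) had 40 hr compound treatment at 37 C, normalized between DMSO and 100 uM tamoxifen.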
# [5] = Cell Viability - SK-N-SH (AID 435); conditions: SK-N-SH neuroblastoma cell viability qHTS; further: potency means the concentration at half of the fitted maximal effect
# Summary of the method: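 CellTiter-Glo ATP luminescence, 20 min RT read; cells pre-plated 5 hr, compound 40 hr at 37 °C, 1500 cells/well, complete medium. Normalized DMSO = 0, 100 uM tamoxifen = 100% inhibition; Hill-fit AC50.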
# [6] = biological target: Cytochrome P450 1A2 (Homo sapiens) (UniProt P05177); test: p450-cyp1a2 (AID 410); conditions: recombinant CYP1A2, luciferin-ME demethylation, luminescence; series mostly up to 25.6 µM; further: potency means the concentration at half of the fitted maximal effect
# Cytochrome P450 1A2 (Homo sapiens), sequence (P05177 whole entry, looked up): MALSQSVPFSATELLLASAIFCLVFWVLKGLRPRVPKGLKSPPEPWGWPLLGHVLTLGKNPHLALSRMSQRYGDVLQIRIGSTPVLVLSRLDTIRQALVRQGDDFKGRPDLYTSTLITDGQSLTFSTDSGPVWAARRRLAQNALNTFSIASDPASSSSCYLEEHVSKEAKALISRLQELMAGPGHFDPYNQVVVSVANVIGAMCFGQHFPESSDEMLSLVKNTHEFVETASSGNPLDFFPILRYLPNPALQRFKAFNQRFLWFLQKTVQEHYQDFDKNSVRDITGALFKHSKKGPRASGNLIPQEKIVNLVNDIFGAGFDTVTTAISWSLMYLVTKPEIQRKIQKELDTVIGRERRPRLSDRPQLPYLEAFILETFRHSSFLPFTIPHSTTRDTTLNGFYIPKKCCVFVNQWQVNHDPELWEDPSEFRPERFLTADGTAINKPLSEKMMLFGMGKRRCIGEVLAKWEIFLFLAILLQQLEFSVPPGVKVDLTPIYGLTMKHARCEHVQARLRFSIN
# Summary of the method: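 O-Demethylation of luciferin 6' methyl ether by human CYP1A2 is monitored as luciferase luminescence. Substrate sits at Km (100uM); enzyme is 20nM. Values are scaled to 57 uM furafylline as maximal inhibition.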
# [7] = Stat Signaling Pathway (AID 446; active means well fitted curve in either direction with a large enough effect, not every such curve was filed as active;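 further: ME-180 cervical cancer cells given 40 pM IL-6 alongside compound; SIE-controlled beta-lactamase reporter measured as 460/530 nm FRET emission ratio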); conditions: ME-180 (cervical carcinoma) SIE beta-lactamase reporter, IL-6 stimulated, 5 h; series mostly up to 17.2 µM
# Summary of the method: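 Overnight-plated ME-180 cells bearing a STAT Inducible Element beta-lactamase reporter; 5 h co-exposure to compound and 40 pM IL-6; values normalized to 300 pM IL-6 and 125 nM JAK inhibitor controls.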
structure (smiles),measurement,setting,value
NCC(=O)O,Potency,[1],> 46 µM
CCCC(=O)c1cc(O)c(O)cc1O,Potency,[2],> 92 µM
same,Potency,[3],> 92 µM
same,Potency,[4],> 92 µM
CC(=O)OC/C=C(C)/C=C/C=C(C)/C=C/C1=C(C)CCCC1(C)C,Potency,[2],> 92 µM
same,Potency,[3],> 92 µM
same,Potency,[4],> 92 µM
CC(C)C(C)(C)C(C)(C)C(C)(C)S,Potency,[2],> 92 µM
same,Potency,[3],> 92 µM
same,Potency,[4],> 92 µM
same,Potency,[5],> 92 µM
Cn1cnc2c(NCc3ccccc3)nc(NCCO)nc21,Potency,[6],7.94 µM (active) and 5.01 µM (active)
same,outcome,[7],inactive
same,Potency,[1],> 46 µM
OCc1c[nH]c2ccccc12,Potency,[2],> 92 µM
same,Potency,[3],> 92 µM
same,Potency,[4],> 92 µM
same,Potency,[5],> 92 µM
Nc1c2ccccc2nc2ccccc12,Potency,[4],38.2 µM (active)
same,Potency,[5],40.5 µM (active)
CC(C)(c1ccc(O)cc1)c1ccc(O)cc1,Potency,[2],> 92 µM
same,Potency,[3],> 92 µM
same,Potency,[4],> 92 µM
same,Potency,[5],> 92 µM
